Molecules are shown by their SMILES. Where “and” joins values, the source holds several entries; their conditions need not be identical. Equal entries are not always repeated. Some compounds were tested as several samples or in several runs, with calls that do not always agree. Calls of active or inactive are those of the source. How the source made its calls: active means hit-call score of the fitted dose curve at least 0.9, where 1 is the maximum; inactive means score below 0.9.

Chain of Aryl hydrocarbon receptor (Homo sapiens) (P35869 whole entry, looked up): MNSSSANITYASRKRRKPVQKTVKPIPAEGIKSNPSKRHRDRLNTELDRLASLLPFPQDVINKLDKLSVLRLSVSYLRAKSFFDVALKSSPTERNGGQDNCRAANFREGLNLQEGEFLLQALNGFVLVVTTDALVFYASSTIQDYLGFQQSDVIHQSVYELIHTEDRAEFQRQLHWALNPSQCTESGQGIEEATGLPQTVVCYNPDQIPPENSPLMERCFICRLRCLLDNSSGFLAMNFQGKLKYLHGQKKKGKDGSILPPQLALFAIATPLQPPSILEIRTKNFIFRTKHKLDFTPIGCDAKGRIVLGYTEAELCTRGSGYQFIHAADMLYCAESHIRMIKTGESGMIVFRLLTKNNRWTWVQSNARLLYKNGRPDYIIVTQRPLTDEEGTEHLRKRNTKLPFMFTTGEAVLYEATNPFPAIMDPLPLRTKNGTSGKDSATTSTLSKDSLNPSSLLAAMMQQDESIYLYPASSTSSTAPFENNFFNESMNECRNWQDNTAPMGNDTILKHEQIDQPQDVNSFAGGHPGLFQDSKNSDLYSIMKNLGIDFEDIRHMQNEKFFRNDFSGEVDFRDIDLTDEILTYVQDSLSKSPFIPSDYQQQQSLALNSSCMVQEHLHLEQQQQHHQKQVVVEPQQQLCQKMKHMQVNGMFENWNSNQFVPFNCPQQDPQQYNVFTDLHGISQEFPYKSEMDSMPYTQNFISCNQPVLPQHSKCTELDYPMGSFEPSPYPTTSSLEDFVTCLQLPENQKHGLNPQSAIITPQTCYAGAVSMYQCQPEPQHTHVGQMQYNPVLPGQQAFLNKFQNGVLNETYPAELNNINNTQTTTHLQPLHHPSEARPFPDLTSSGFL

Tested on in the first experiment: not listed separately
The experiment can be described thus: ATG_CMV_CIS: Attagene CIS-FACTORIAL HepG2 Assay for human CMV (Internal Marker) (AID 2282928).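 Further: endpoint acts as a background internal control marker rather than a target.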 The following applies: HepG2 CMV promoter reporter, transcription factor profiling; actives raise or lower the signal. The method in brief: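 Reporter transcripts from transfected HepG2 cells are isolated after 24 h of chemical dosing, reverse-transcribed and amplified. Fragments labeled with 6-FAM are cut with HpaI and quantified by capillary electrophoresis; DMSO defines baseline.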
Regarding `O=C(O)C(F)(F)C(F)(F)C(F)(F)C(F)(F)C(F)(F)C(F)(F)C(F)(F)C(F)(F)Cl`, the result was inactive.

For `O=C(O)C(F)(F)C(F)(F)C(F)(F)C(F)(F)C(F)(F)C(F)(F)C(F)(F)C(F)(F)C(F)(F)C(F)F`, the outcome was inactive.

For the compound `CC/C=C\CCOC(=O)c1ccccc1`, the result was inactive.

Consider `FC(F)(F)C(F)(F)C(F)(F)C(F)(F)C(F)(F)C(F)(F)CC1CO1` (centres undefined), for which the call was inactive.

Take `O=C(O)C(F)(F)C(F)(F)OC(F)(F)F`: the outcome was inactive.

On to `FC(F)(F)C(F)(F)C(F)(F)C(F)(F)C(F)(F)C(F)(F)C(F)(F)C(F)(F)F`, for which the result was inactive.

One may read the AC50 as the concentration giving half of the maximal activity seen. `CCN(CC)c1ccc2c(C)cc(=O)oc2c1`: the AC50 is 26.5 µM (active).

`C=CC(F)(F)C(F)(F)C(F)(F)C(F)(F)C(F)(F)C(F)(F)C(F)(F)C(F)(F)F`: the result was inactive.

On to `C=CC(F)(F)C(F)(F)C(F)(F)C(F)(F)C(F)(F)C(F)(F)C(F)(F)C(F)(F)C=C`, for which the outcome was inactive.

Tested on in a further experiment: not listed separately
The experiment is described as follows: ATG_DR4_LXR_CIS: Attagene CIS-FACTORIAL HepG2 Assay for human Liver X Receptor (LXR), DR4 submotif (AID 2282929). As to conditions: HepG2 Attagene DR4 cis-reporter, mRNA transcription; actives raise or lower the signal. The method in brief: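 HepG2 cells were transiently transfected with multiple cis-regulated reporter units and dosed for 24 hours. The DR4 reporter mRNA was quantified by RT-PCR, 6-FAM labelling and capillary electrophoresis. Bidirectional fits used DMSO as baseline.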
With `CCO[Si](CCC(F)(F)C(F)(F)C(F)(F)C(F)(F)C(F)(F)C(F)(F)F)(OCC)OCC`, the outcome was inactive.

On to `FC(F)(F)C(F)(F)C(F)(F)C(F)(F)CCI`, for which the result was inactive.

For the compound `O=C(O)C(F)(F)C(F)(F)C(F)(F)C(F)(F)C(F)(F)C(F)(F)C(F)(F)C(F)(F)Cl`, the concentration at half-maximal activity (AC50) was 39.1 µM (active) and 34.7 µM (active).

Regarding `Cc1ccc(S(=O)(=O)NCl)cc1`, the call was inactive.

With `O=C(O)C(F)(F)C(F)(F)C(F)(F)C(F)(F)C(F)(F)C(F)(F)C(F)(F)C(F)(F)C(F)(F)C(F)F`, the call was inactive.

Regarding `C1COCCN1`, the compound was classed as inactive.

In the case of `CC/C=C\CCOC(=O)c1ccccc1`, the call was inactive.

As to `OCC(F)(F)C(F)(F)C(F)(F)C(F)F`, the compound was classed as inactive.

Turning to `FC(F)(F)C(F)(F)C(F)(F)C(F)(F)C(F)(F)C(F)(F)CC1CO1` (centres undefined), the result was inactive.

As to `COC(OC(C)=O)c1ccccc1` (centres undefined), the compound was classed as inactive.

For the compound `NC(=O)C(F)(F)C(F)(F)C(F)(F)C(F)(F)F`, the outcome was inactive.

For `O=C(O)C(F)(F)C(F)(F)OC(F)(F)F`, the call was inactive.

On to `O=C(Cl)C(F)(F)C(F)(F)C(F)(F)C(F)(F)C(F)(F)C(F)(F)C(F)(F)C(F)(F)F`, for which the half-maximal activity concentration (AC50) was 13 µM (active).

For the compound `O=S(=O)(OCCOC(F)(F)F)C(F)(F)F`, the outcome was inactive.

Regarding `FC(F)(F)C(F)(F)C(F)(F)CI`, the compound was called inactive.

With `CC/C=C\CCOC(C)=O`, the compound was classed as inactive.

On to `CS(C)(=O)=O`, for which the outcome was inactive.

For the compound `OCC(F)(F)C(F)(F)C(F)(F)F`, the outcome was inactive.

With `c1ccc(B(c2ccccc2)c2ccccc2)cc1`, the AC50 is 34.2 µM (active).

`FC(F)(F)C(F)(F)C(F)(F)C(F)(F)C(F)(F)C(F)(F)C(F)(F)C(F)(F)F`: the compound was called inactive.

Regarding `CCN(CC)c1ccc2c(C)cc(=O)oc2c1`, the compound was called inactive.

As to `C=CC(F)(F)C(F)(F)C(F)(F)C(F)(F)C(F)(F)C(F)(F)C(F)(F)C(F)(F)F`, the compound was called inactive.

On to `CC(Cc1ccc(O)c(O)c1)C(C)Cc1ccc(O)c(O)c1` (centres undefined), for which the compound was classed as inactive.

With `CCCCCCCCCCCCCCCC[N+](C)(C)Cc1ccccc1`, the half-maximal activity concentration (AC50) was 24.9 µM (active).

Regarding `FC(F)(F)C(F)(F)C(F)(F)C(F)(F)C(F)(F)C(F)(F)C(F)(F)Br`, the compound was classed as inactive.

Turning to `CC(C)=CCCC(C)CCOC(=O)C(C)C` (centres undefined), the compound was called inactive.

With `C(=C(c1ccccc1)c1ccccc1)c1ccccc1`, the half-maximal activity concentration (AC50) is 59 µM (active).

Consider `COC(=O)CCC(F)(F)C(F)(F)C(F)(F)C(F)(F)F`, for which the call was inactive.

For `C#C[C@]1(O)CC[C@H]2[C@@H]3CCc4cc(OC)ccc4[C@H]3CC[C@@]21C`, the result was inactive.

As to `O=S(=O)(OCC(F)F)C(F)(F)F`, the call was inactive.

Consider `CC(CCl)OP(=O)(OC(C)CCl)OC(C)CCl` (centres undefined), for which the call was inactive.

For the compound `FC(F)(F)C(F)(F)C(F)(F)C(F)(F)C(F)(F)C(F)(F)C(F)(F)I`, the call was inactive.

On to `C=CC(F)(F)C(F)(F)C(F)(F)C(F)(F)C(F)(F)C(F)(F)C(F)(F)C(F)(F)C=C`, for which the result was inactive.

Take `CCCCCC=O`: the compound was called inactive.

A further experiment concerns the target Aryl hydrocarbon receptor (Homo sapiens) (UniProt P35869). The experiment can be described thus: ATG_Ahr_CIS: Attagene CIS-FACTORIAL HepG2 Assay for human Aryl Hydrocarbon Receptor (Ahr) (AID 2282930). As to conditions: HepG2 AhR cis-factorial reporter transcription; actives raise or lower the signal. The gist of the method:
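Values derive from bidirectional fitting against DMSO negative control. Underlying signal: cis-element reporter mRNA in transiently transfected HepG2, harvested 24 h post-dose and measured by RT-PCR plus capillary electrophoresis.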
Consider `CCO[Si](CCC(F)(F)C(F)(F)C(F)(F)C(F)(F)C(F)(F)C(F)(F)F)(OCC)OCC`, for which the compound was called inactive.

Take `FC(F)(F)C(F)(F)C(F)(F)C(F)(F)CCI`: the concentration at half-maximal activity (AC50) was 43.5 µM (active) and the outcome was inactive.

`O=C(O)C(F)(F)C(F)(F)C(F)(F)C(F)(F)C(F)(F)C(F)(F)C(F)(F)C(F)(F)Cl`: the call was inactive.

As to `Cc1ccc(S(=O)(=O)NCl)cc1`, the AC50 was 66.9 µM (active) and 61.9 µM (active).

Take `O=C(O)C(F)(F)C(F)(F)C(F)(F)C(F)(F)C(F)(F)C(F)(F)C(F)(F)C(F)(F)C(F)(F)C(F)F`: the outcome was inactive.

As for `C1COCCN1`, the compound was classed as inactive.

Take `CC/C=C\CCOC(=O)c1ccccc1`: the outcome was inactive.

Consider `OCC(F)(F)C(F)(F)C(F)(F)C(F)F`, for which the call was inactive.

Regarding `FC(F)(F)C(F)(F)C(F)(F)C(F)(F)C(F)(F)C(F)(F)CC1CO1` (centres undefined), the compound was classed as inactive.

Take `COC(OC(C)=O)c1ccccc1` (centres undefined): the result was inactive.

With `NC(=O)C(F)(F)C(F)(F)C(F)(F)C(F)(F)F`, the outcome was inactive.

As to `O=C(O)C(F)(F)C(F)(F)OC(F)(F)F`, the compound was called inactive.

With `O=C(Cl)C(F)(F)C(F)(F)C(F)(F)C(F)(F)C(F)(F)C(F)(F)C(F)(F)C(F)(F)F`, the compound was classed as inactive.

Turning to `O=S(=O)(OCCOC(F)(F)F)C(F)(F)F`, the AC50 is 101 µM (active) and the compound was called inactive.

Consider `FC(F)(F)C(F)(F)C(F)(F)CI`, for which the result was inactive.

Turning to `CC/C=C\CCOC(C)=O`, the compound was called inactive.

With `CS(C)(=O)=O`, the compound was classed as inactive.

Regarding `OCC(F)(F)C(F)(F)C(F)(F)F`, the call was inactive.

For the compound `c1ccc(B(c2ccccc2)c2ccccc2)cc1`, the half-maximal activity concentration (AC50) is 32.8 µM (active).

For `FC(F)(F)C(F)(F)C(F)(F)C(F)(F)C(F)(F)C(F)(F)C(F)(F)C(F)(F)F`, the result was inactive.

Consider `CCN(CC)c1ccc2c(C)cc(=O)oc2c1`, for which the compound was classed as inactive.

Turning to `C=CC(F)(F)C(F)(F)C(F)(F)C(F)(F)C(F)(F)C(F)(F)C(F)(F)C(F)(F)F`, the compound was called inactive.

As to `CC(Cc1ccc(O)c(O)c1)C(C)Cc1ccc(O)c(O)c1` (centres undefined), the compound was called inactive.

With `CCCCCCCCCCCCCCCC[N+](C)(C)Cc1ccccc1`, the result was inactive.

Consider `FC(F)(F)C(F)(F)C(F)(F)C(F)(F)C(F)(F)C(F)(F)C(F)(F)Br`, for which the compound was classed as inactive.

As for `CC(C)=CCCC(C)CCOC(=O)C(C)C` (centres undefined), the compound was classed as inactive.

With `C(=C(c1ccccc1)c1ccccc1)c1ccccc1`, the call was inactive.

With `COC(=O)CCC(F)(F)C(F)(F)C(F)(F)C(F)(F)F`, the result was inactive.

`C#C[C@]1(O)CC[C@H]2[C@@H]3CCc4cc(OC)ccc4[C@H]3CC[C@@]21C`: the result was inactive.

In the case of `O=S(=O)(OCC(F)F)C(F)(F)F`, the compound was called inactive.

Consider `CC(CCl)OP(=O)(OC(C)CCl)OC(C)CCl` (centres undefined), for which the outcome was inactive.

In the case of `FC(F)(F)C(F)(F)C(F)(F)C(F)(F)C(F)(F)C(F)(F)C(F)(F)I`, the compound was called inactive.

Take `C=CC(F)(F)C(F)(F)C(F)(F)C(F)(F)C(F)(F)C(F)(F)C(F)(F)C(F)(F)C=C`: the compound was classed as inactive.

With `CCCCCC=O`, the compound was called inactive.

Source of the values: PubChem BioAssay (EPA / NIEHS).
